Results: the supplement of paper PMC10127200
Counter-ions that a name gives are not always drawn.

What was measured:
Experiment in all cases: Euclidean distance of Cell Painting phenotypic profile (signed KS, 77 features) to DMSO centroid (dimensionless distance); 5 or 10 uM (library dependent); higher = stronger phenotypic change vs DMSO (phenoactivity)
Details in all cases: 48 h
[1] = test system: 786-O
How it was run: (§1)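 Harmony extracted 77 features from 20X confocal images (9 fields/well) of stained cells, scoring each as a signed Kolmogorov-Smirnov statistic against same-plate vehicle wells. The cells, five cancer lines and a healthy fibroblast line, had received library compounds for 48 h at 10 or 5 uM depending on library, with 0.1% DMSO final. Phenoactivity is the Euclidean distance from each plate-position-corrected, correlation-weighted, top-dose replicate-averaged profile to the median vehicle profile.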

[2] = test system: A549
How it was run: as §1

[3] = test system: DU145
How it was run: as §1

[4] = test system: FB
How it was run: as §1

[5] = test system: HEPG2
How it was run: as §1

[6] = test system: OVCAR4
How it was run: as §1

| Compound | Euclidean distance [1] | Euclidean distance [2] | Euclidean distance [3] | Euclidean distance [4] | Euclidean distance [5] | Euclidean distance [6] |
| --- | --- | --- | --- | --- | --- | --- |
| C=CC1=C(C(=O)O)N2C(=O)[C@@H](NC(=O)/C(=N\OCC(=O)O)c3csc(N)n3)[C@H]2SC1 [Cefixime] | 1.35 | 0.916 | 0.778 | 1.38 | 0.6 | 1.73 |
| CCCCCOC(=O)Nc1nc(=O)n([C@@H]2O[C@H](C)[C@@H](O)[C@H]2O)cc1F [Capecitabine] | 1.77 | 0.754 | 1.15 | 0.899 | 0.821 | 1.23 |
| CCCCCCCCCCCCCCCCOP(=O)([O-])OCC[N+](C)(C)C [Miltefosine] | 1.74 | 1.27 | 1.17 | 1.39 | 1.15 | 1.63 |
| CCc1c2c(nc3ccc(O)cc13)-c1cc3c(c(=O)n1C2)COC(=O)[C@]3(O)CC | 4.4 | 4.38 | 3.48 | 4.61 | 3.55 | 3.46 |
| C[n+]1ccccc1C=NO [Pralidoxime Iodide] | 1.45 | 0.771 | 0.975 | 0.641 | 0.434 | 0.907 |
| CC(C)OC(=O)CCC/C=C\C[C@@H]1[C@@H](CC[C@@H](O)CCc2ccccc2)[C@H](O)C[C@@H]1O [Latanoprost] | 1.13 | 0.914 | 0.738 | 1.14 | 0.925 | 1.15 |
| CCCCNc1ccc(C(=O)OCCN(C)C)cc1 [Tetracaine HCl] | 0.993 | 0.918 | 0.964 | 1.06 | 0.941 | 1.79 |
| CCn1cc(C(=O)O)c(=O)c2ccc(C)nc21 [Nalidixic acid] | 1.33 | 0.755 | 1.12 | 1.07 | 0.602 | 1.5 |
| C[C@]12CCC(=O)C=C1CC[C@@H]1[C@@H]2[C@@H](O)C[C@@]2(C)[C@H]1CC[C@]2(O)C(=O)CO [Hydrocortisone] | 0.925 | 1.63 | 2.09 | 1.56 | 0.62 | 2.31 |
| CCCC(=O)Nc1cccc(NC(=O)c2ccccc2Br)c1 | 1.43 | 1.02 | 1.04 | 1.14 | 1.27 | 0.946 |
| C[C@@H]1[C@H](O)[C@@H](C)/C=C/C=C/C=C/C=C/C=C/C=C/C=C/[C@H](O[C@@H]2O[C@H](C)[C@@H](O)[C@H](N)[C@@H]2O)C[C@@H]2O[C@](O)(C[C@@H](O)C[C@@H](O)[C@H](O)CC[C@@H](O)C[C@@H](O)CC(=O)O[C@H]1C)C[C@H](O)[C@H]2C(=O)O [Amphotericin B] | 1.91 | 1.67 | 1.91 | 3.03 | 1.43 | 1.93 |
| CC(=O)Oc1cc2c(s1)CCN(C(C(=O)C1CC1)c1ccccc1F)C2 (centres undefined) [Prasugrel Hydrochloride] | 0.877 | 0.726 | 0.888 | 0.495 | 0.448 | 0.803 |
| CC[C@@H](Nc1c(Nc2cccc(C(=O)N(C)C)c2O)c(=O)c1=O)c1ccc(C)o1 | 1.24 | 0.692 | 0.995 | 0.605 | 0.633 | 0.96 |
| COc1cccc(-c2c(C)n(Cc3c(F)cccc3C(F)(F)F)c(=O)n(C[C@H](NCCCC(=O)O)c3ccccc3)c2=O)c1F [Elagolix Sodium] | 0.686 | 1.22 | 1.02 | 0.826 | 0.728 | 1.23 |
| CC[C@H]1OC(=O)C[C@@H](O)[C@H](C)[C@@H](O[C@@H]2O[C@H](C)[C@@H](O[C@H]3C[C@@](C)(O)[C@@H](O)[C@H](C)O3)[C@H](N(C)C)[C@H]2O)[C@@H](CC=O)C[C@@H](C)C(=O)/C=C/C(C)=C/[C@@H]1CO[C@@H]1O[C@H](C)[C@@H](O)[C@@H](OC)[C@H]1OC [Tylosin] | 0.535 | 1.08 | 0.612 | 0.794 | 0.42 | 0.917 |
| O=C(O)[C@@H]1CCCN1 [L-Proline] | 1.26 | 0.98 | 1.37 | 1 | 0.823 | 0.766 |
| Cc1cc(C)nc(NS(=O)(=O)c2ccc(N)cc2)n1 [Sulfamethazine Sodium Salt] | 0.877 | 0.792 | 0.732 | 0.878 | 0.494 | 1.38 |
| CC1=C(C(=O)OC(C)C)C(c2cccc([N+](=O)[O-])c2)C(C(=O)OC2CN(C(c3ccccc3)c3ccccc3)C2)=C(N)N1 (centres undefined) [Azelnidipine] | 1.85 | 3.31 | 1.12 | 1.17 | 1.44 | 2.01 |
| CC(=O)OC[C@H]1O[C@@H]([S-])[C@H](OC(C)=O)[C@@H](OC(C)=O)[C@@H]1OC(C)=O.CCP(CC)CC.[Au+] [Auranofin] | 5.67 | 4.89 | 6.36 | 6.74 | 3.39 | 5.08 |
